The sample as a whole holds a higher share of hits than the screen did.
Pf Dd2 inh – inhibitors of Plasmodium falciparum Dd2 growth | P. falciparum Dd2 growth, SYBR Green, 72 h | AID 1347417 | Potency, µM (top dose mostly 28.9 µM), hits mostly inhibitors | 120,000 compounds, 4.3% hits; active = well fitted inhibition curve with a large enough effect; also: nearly all actives have a fitted effect of over 65% in size
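Infected erythrocytes (Dd2, 0.3% parasitemia, 2.5% hematocrit final) are added to compound in RPMI-1640/Albumax II medium, grown 72 h at 37C in low oxygen, then lysed with saponin/Triton-X containing SYBR Green and read by fluorescence.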
Of the large screens only hits and unclear results are named; the others gave an inactive call.

O=C(Nc1ccc(Br)cc1)C1CCCN(S(=O)(=O)c2ccc(Br)s2)C1 (stereo unspecified)	none
FC(F)(F)CN1C2CCC1CN(c1cnc3ccccc3c1)C2	none
COc1ccc(NC(=O)c2c(NCc3ccc(C)o3)sc3c2CCCCC3)c(OC)c1	Pf Dd2 inh 11µM
COc1ncccc1-c1cc(-c2ccc(=O)[nH]c2)c2cncn2c1	none
COc1ccc(NC(=O)CCn2ccn3nc4c(c3c2=O)CCCC4)c(OC)c1	none
COc1ccc(Cl)cc1NS(=O)(=O)c1cc(Br)cc2c1N(C(=O)C1CC1)CC2	none
CCCCCCc1c(C)c2c(cc(C)c3c(C)c(C)oc32)oc1=O	none
CCOc1ccccc1NC(=O)N1CCC(Oc2ncccc2C(=O)N2CCOCC2)C1 (stereo unspecified)	none
NCc1ccc(-c2ccc(F)cc2)cc1	Pf Dd2 inh 10µM
COc1ccc(C(=O)Nc2ccc(-c3noc([C@@H]4CCCN4Cc4ccco4)n3)cn2)cc1	none
CCOc1ccccc1N1CC(c2nc3ccccc3n2CCCCOc2cc(C)ccc2C)CC1=O (stereo unspecified)	none
CCOc1ccccc1Nc1sc(C(=O)c2ccccc2)c(N)c1C(=O)Nc1ccccc1	none
COc1ccc(CNC(=O)c2ccc3c(Cl)c4c(nc3c2)CCCC4)c(OC)c1	none
COc1cccc(C(=O)n2nc(-c3cccnc3)nc2NCc2ccc(F)cc2)c1	none
O=S(=O)(N[C@H]1CO[C@H]2[C@@H]1OC[C@@H]2n1nnnc1Oc1ccc(-n2ccnc2)cc1)c1ccc2ccccc2c1	none
Cc1ccccc1CSc1nc2cccnc2n1Cc1ccc(C(=O)NC2CC2)cc1	none
Cc1cccc(S(=O)(=O)c2cn(Cc3ccc(F)cc3)c3cc(N4CCOCC4)c(F)cc3c2=O)c1	Pf Dd2 inh 6.3µM
CCNc1sc(S(C)(=O)=O)nc1S(=O)(=O)c1ccc(C)cc1	none
COc1cccc(Nc2ncc(-c3cccc(N(C)C)c3)c3c2OCC3)c1	none
Clc1ccc(Nc2ncc(-c3cccnc3)c3c2OCC3)cc1	Pf Dd2 inh 10µM
CCn1nc(C)c(-c2nc(C3CCOC3)no2)c1C (stereo unspecified)	none
COc1ccc(NC(=O)c2c(C)oc3ccc(O)c(CN4CCCCCC4)c23)cc1	Pf Dd2 inh 2.8µM
COC[C@@H]1CN(C(=O)Cc2ccccc2C)C[C@H]1c1ccncc1	none
CC(C)C[C@@H]1N[C@H](C(=O)NC2CCC2)Cc2c[nH]c3cccc1c23	none
CC[C@H]1CN(C(=O)Nc2cccc(C(F)(F)F)c2)CC[C@H]1CC(=O)NCc1ccc(OC)cc1	none
CN(C)c1nccnc1OC1CCN(C(=O)c2ccn[nH]2)C1 (stereo unspecified)	none
Cc1ccc(NC(=O)c2sc3nc[nH]c(=O)c3c2C)cc1Cl	none
Cc1cc2ncc(C(=O)NC3CCCCC3C)cn2n1 (stereo unspecified)	none
CCOc1cc(C(=O)NC2CCN(c3cc(-c4ccccc4)[nH]n3)C2)cc(OCC)c1OCC (stereo unspecified)	Pf Dd2 inh 5.01µM
COC(=O)c1cccc(C(=O)NC2CCCN(CCCc3ccccc3)C2)c1 (stereo unspecified)	Pf Dd2 inh 8.9µM
CN1CCCCCC(O)c2cc(C(=O)NCCCc3ccccc3)ccc21 (stereo unspecified)	none
CCc1nnc(CN(CC)C(=O)c2ccc3nc(-c4ccccc4)cn3c2)o1	none
CCCCNC(=O)Cc1csc2nc(C)c(-c3cc(C)n(-c4ccc(C)cc4)n3)c(=O)n12	none
COc1ccccc1N1CCN(CC(O)COc2ccc(Cl)c(C)c2)CC1 (stereo unspecified)	none
COc1ccc(C2CC(=O)N(Cc3ccc(F)cc3)c3ccccc3S2)cc1OC (stereo unspecified)	none
Cc1ccc(CSc2nc(-c3ccccc3C)nc3c2Cc2c(CO)cnc(C)c2O3)cc1	Pf Dd2 inh 5µM
O=C(O)c1cn(Cc2ccc(F)cc2Cl)nn1	none
COc1ccccc1OCCn1c(-c2ccc(Cl)cc2)nc2ccccc2c1=O	none
Cc1ccc(OCCCn2c(C3CC(=O)N(c4cccc(Cl)c4)C3)nc3ccccc32)c(C)c1 (stereo unspecified)	none
COc1ccc2c(c1)c1c(c(=O)n(-c3cccc(Cl)c3)c(=O)n1CC(=O)N1CCCC1)n2C	none
CC1CCc2nn3ccn(CC(=O)Nc4ccc5c(c4)OCO5)c(=O)c3c2C1 (stereo unspecified)	none
FC(F)(F)C1CN(c2ccnc3ccc(Cl)cc23)CCO1 (stereo unspecified)	none
CCn1cc(-c2ccc(OC)cc2)cc1C(=O)NC(C)c1cccnc1 (stereo unspecified)	none
O=C(O)CC[C@@H]1CN(CCn2cc(Cl)cn2)CC[C@@H]1N1CCOCC1	none
O=C(CSc1nc2c([nH]c3ccccc32)c(=O)n1-c1ccc(F)cc1)N1CCCCCC1	none
COc1ccc(-c2nc(-c3ccccc3)c(-c3ccccc3)[nH]2)cc1Br	none
Cc1cnc(CCNC(=O)C2(c3ccccc3)CC2)n1C1CCCCCC1	Pf Dd2 inh 2.2µM
COc1ccccc1N1CCN(CC(O)COc2ccc(C)cc2C(C)(C)C)CC1 (stereo unspecified)	Pf Dd2 inh 8.9µM
COc1ccc(-c2cc(C(F)(F)F)nc(SCCC(=O)Nc3cc(C)ccc3O)n2)cc1	Pf Dd2 inh 1µM
COC(=O)c1scc(-c2ccc(C)cc2)c1S(=O)(=O)N1CCN(c2ccccc2F)CC1	Pf Dd2 inh 11µM
O=C(c1cscn1)N1CCCC(CCc2cccc(F)c2)C1 (stereo unspecified)	none
